PubChem BioAssay AID504389 (National Center for Advancing Translational Sciences (NCATS), 2011)
Results filed as inconclusive are left out. Unmarked numbers belong to inactive results. Activity calls are given as the source filed them. Calls follow the shape of the dose curve; as a rule, active = well fitted curve in the direction sought with a large enough effect; inconclusive = small, poorly fitted or top-dose-only effect, or effect the other way, or another doubt; inactive = no such curve, though single readings can be large or run the other way.

These compounds were tested against Thyrotropin receptor (Homo sapiens) (UniProt P16473) (assay: qHTS Assay for Antagonists of the Thyroid Stimulating Hormone Receptor: SAR for Probe). Conditions: HEK293-TSHR, TSH-stimulated cAMP HTRF, 2 h; series mostly up to 57.5 µM; activity change, negative = inhibition: at the top concentration.
Thyrotropin receptor (Homo sapiens), sequence (P16473 whole entry, looked up): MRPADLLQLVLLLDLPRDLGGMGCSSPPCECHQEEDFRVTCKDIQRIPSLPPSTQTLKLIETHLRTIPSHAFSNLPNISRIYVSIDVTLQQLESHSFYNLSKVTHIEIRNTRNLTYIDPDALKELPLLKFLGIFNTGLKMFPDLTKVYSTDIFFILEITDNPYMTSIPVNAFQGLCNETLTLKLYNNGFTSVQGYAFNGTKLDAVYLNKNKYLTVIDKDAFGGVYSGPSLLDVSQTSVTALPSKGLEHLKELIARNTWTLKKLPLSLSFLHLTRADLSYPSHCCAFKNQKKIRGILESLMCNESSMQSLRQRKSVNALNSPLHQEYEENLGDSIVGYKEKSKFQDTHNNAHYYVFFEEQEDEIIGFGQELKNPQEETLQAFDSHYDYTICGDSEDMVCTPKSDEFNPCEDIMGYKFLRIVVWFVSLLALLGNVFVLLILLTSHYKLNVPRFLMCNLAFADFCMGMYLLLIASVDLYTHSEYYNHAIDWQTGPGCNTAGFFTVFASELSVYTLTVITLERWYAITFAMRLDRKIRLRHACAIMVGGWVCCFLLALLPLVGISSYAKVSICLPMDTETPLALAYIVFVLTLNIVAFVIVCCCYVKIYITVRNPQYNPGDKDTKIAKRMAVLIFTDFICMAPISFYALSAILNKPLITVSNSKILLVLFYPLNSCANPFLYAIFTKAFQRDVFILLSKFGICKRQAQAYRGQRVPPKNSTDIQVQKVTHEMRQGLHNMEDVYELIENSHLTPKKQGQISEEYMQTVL
Description: TSH is an alpha/beta heterodimeric glycoprotein hormone secreted from the anterior pituitary gland which belongs to the glycoprotein hormone family. The actions of TSH are mediated by a seven-transmembrane receptor, which upon TSH binding couples preferentially to the G-alpha (s) protein (Gs), resulting in activation of adenylate cyclase and increase in cyclic adenosine 3', 5' monophosphate (cAMP). The TSH receptor (THSR) is mainly expressed in thyroid follicular cells and regulates their growth and function. This cell based assay was conducted on a TSHR transfected HEK 293 cell line, measuring cAMP stimulation using antibody-based Homogeneous Time Resolved Fluorescence (HTRF). Our goal is to identify small molecules that will inhibit (antagonize) the thyroid-stimulating hormone receptor (TSHR), a member of the 7 transmembrane-spanning receptor (7TMR) family of cell surface receptors. TSHR-mediated hyperthyroidism is important in thyroid pathology. The development of small molecule antagonists of TSHR may lead to therapeutic approaches for TSHR-mediated hyperthyroidism caused by constitutively activating mutations or stimulating auto-antibodies associated with Graves' disease. Graves' disease is the leading cause of hyperthyroidism and is caused by autoantibodies that stimulate TSHR (TsAbs) causing thyroid growth and unregulated overproduction of thyroid hormones and existing treatments have liabilities (agranulocytosis). In addition, TSHRs are known to be expressed in multiple extrathyroidal tissues including bone, brain, kidney, testis, fat and cells of the immune system but the role of the TSHR in these tissues is not clear. Therefore, TSHR antagonists/inverse agonists could be used as probes of extrathyroidal TSHR function. Finally, TSHR inverse agonists, which are a subclass of antagonists that inhibit agonist-independent (or basal or constitutive) TSHR signaling, could be used to inhibit TSH-independent signaling in patients with recurrent or metastatic thyroid cancer who are receiving thyroid hormone to suppress TSH. The present assay presents confirmation data for analogues of series of interest in the primary screening assay.
An anti cAMP antibody contains a fluorescent cryptate tag (excitation 337 nm; emission 620 nm) and the acceptor is cAMP-d2 (excitation 620 nm; emission 665 nm). When antibody and cAMP-d2 interact and are excited by a 337 nm light, a FRET occurs resulting in emission at 665 nm. The assay is competition between cAMP-d2 and cAMP (from the cell lysate). The homogeneous protocol allows for one step dispense after stimulation that is automation friendly. Step, Parameter, Value, Description 1, Cells, 3 uL, 2000 TSHR freshly harvested cells/well 1536 TC treated White solid bottom plate (Cells resuspended in 10 mM HEPES buffered HBSS and 70 uM RO 20-1724) 2, Compound, 23 nL, Libraries and controls 3, Compound, 1 uL, EC80 TSH (4 nM final) 4, Time, 2 hours, 37C 5, Reagent, 2 uL, cAMP antibody diluted 1:20 in lysis buffer 6, Time, 30 minutes, Room temperature 7, Detector, HTRF settings, Viewlux

Row | Structure (SMILES) | activity change, negative = inhibition | Potency
1 | COc1ccc(C2Nc3ccccc3C(=O)N2Cc2ccco2)cc1COc1ccccc1 (stereo not given) | -5.86% | 
2 | COc1ccc(C2Nc3ccccc3C(=O)N2Cc2ccc3c(c2)OCO3)cc1COc1c(C)cc(NC(C)=O)cc1C (stereo not given) | -4.42% | 
3 | COc1ccc(C2Nc3ccccc3C(=O)N2CCCN(C)C)cc1COc1ccc(NC(C)=O)cc1 (stereo not given) | 1.85% | 
4 | COc1ccc(C2Nc3ccccc3C(=O)N2CCO)cc1COc1c(C)cc(NC(C)=O)cc1C (stereo not given) | -4.88% | 
5 | COc1ccc(C2Nc3ccccc3C(=O)N2Cc2ccco2)cc1 (stereo not given) | 1.84% | 
6 | COc1cccc(CCN2C(=O)c3ccccc3NC2c2ccc(OC)c(COc3c(C)cc(NC(C)=O)cc3C)c2)c1 (stereo not given) | -3.34% | 
7 | COc1ccc(C=O)cc1COc1ccc(NC(C)=O)cc1 | -1.52% | 
8 | COc1ccc(CN(Cc2ccccc2)S(=O)(=O)c2ccccc2)cc1COc1ccc(NC(C)=O)cc1 | 1.9% | 
9 | COc1ccc(OCc2cc(C3Nc4ccccc4C(=O)N3Cc3ccccc3)ccc2OC)cc1 (stereo not given) | 0.228% | 
10 | COc1ccc(CN(Cc2ccccc2)C(=O)c2ccc(NC(C)=O)cc2)cc1COc1ccc(NC(C)=O)cc1 | 6.21% | 
11 | COc1ccc(C2Nc3ccccc3C(=O)N2Cc2cccs2)cc1COc1c(C)cc(NC(C)=O)cc1C (stereo not given) | -13.2% | 
12 | COc1ccc(C2Nc3ccccc3C(=O)N2Cc2ccccc2)cc1COc1cccc(C)c1 (stereo not given) | 0.0298% | 
13 | COc1ccc(C2Nc3ccccc3C(=O)N2Cc2ccco2)cc1COc1ccc([N+](=O)[O-])cc1 (stereo not given) | 1.43% | 
14 | COc1ccc(C(=O)O)cc1COc1ccc(NC(C)=O)cc1 | 1.98% | 
15 | COc1ccc(C2Nc3ccccc3C(=O)N2CCCN(C)C)cc1COc1c(C)cc(NC(C)=O)cc1C (stereo not given) | -1.88% | 
16 | COc1ccc(C2Nc3ccccc3C(=O)N2Cc2ccccc2)cc1COc1c(C)cc(NC(C)=O)cc1C (stereo not given) | -2.91% | 
17 | COc1ccc(C2Nc3ccccc3C(=O)N2Cc2ccncc2)cc1COc1c(C)cc(NC(C)=O)cc1C (stereo not given) | -2.14% | 
18 | COc1ccc(C2Nc3ccccc3C(=O)N2Cc2ccco2)cc1COc1ccccc1C (stereo not given) | -6.42% | 
19 | COc1ccc(O)c(-c2nc3ccccc3c(=O)n2Cc2ccccc2)c1 | 2.81% | 
20 | COc1ccc(C2Nc3cccc(O)c3C(=O)N2Cc2ccco2)cc1COc1c(C)cc(NC(C)=O)cc1C (stereo not given) | -5.28% | 

Row | Structure (SMILES) | activity change, negative = inhibition | Potency
21 | Nc1ccccc1C(=O)NCc1ccco1 | 1.62% | 
22 | COc1ccc(O)c(C2Nc3ccccc3C(=O)N2Cc2ccccc2)c1 (stereo not given) | 2.33% | 
23 | O=C1c2ccccc2NC(c2ccccc2O)N1Cc1ccccc1 (stereo not given) | 2.98% | 
24 | COc1ccc(C2Nc3ccccc3C(=O)N2Cc2ccc(C(F)(F)F)o2)cc1COc1c(C)cccc1C (stereo not given) | -13% | 
25 | COc1ccc(C2Nc3ccccc3C(=O)N2Cc2ccccc2)cc1COc1ccc(Cl)cc1 (stereo not given) | 0.804% | 
26 | COc1cc(C2Nc3ccccc3C(=O)N2Cc2ccccc2)ccc1OCc1ccc(NC(C)=O)cc1 (stereo not given) | 0.705% | 
27 | COCCN1C(=O)c2ccccc2NC1c1ccc(OC)c(COc2c(C)cc(NC(C)=O)cc2C)c1 (stereo not given) |  | 46.1 µM (active)
28 | COc1ccc(C2Nc3ccccc3C(=O)N2Cc2ccco2)cc1COc1c(C(C)C)cccc1C(C)C (stereo not given) | -9.22% | 
29 | COc1ccc(C2Nc3ccccc3C(=O)N2Cc2ccco2)cc1COc1c(C)cc(NC(C)=O)cc1C (stereo not given) |  | 36.6 µM (active)
30 | COc1cccc(CN2C(=O)c3ccccc3NC2c2ccc(OC)c(COc3c(C)cc(NC(C)=O)cc3C)c2)c1 (stereo not given) | -4.12% | 
31 | O=c1c2ccccc2nc(-c2ccccc2O)n1Cc1ccccc1 | 3.37% | 
32 | Cc1cccc(C)c1OCc1cccc(C2Nc3ccccc3C(=O)N2Cc2ccco2)c1 (stereo not given) |  | 32.6 µM (active)
33 | COc1ccc(C2Nc3cccc(OC)c3C(=O)N2Cc2ccco2)cc1COc1c(C)cc(NC(C)=O)cc1C (stereo not given) | -4.71% | 
34 | COc1ccc(CN2C(=O)c3ccccc3NC2c2ccc(OC)c(COc3c(C)cc(NC(C)=O)cc3C)c2)cc1 (stereo not given) | -1.26% | 
35 | COc1ccc(C2NC(=O)c3ccccc3N2)cc1COc1c(C)cc(NC(C)=O)cc1C (stereo not given) | -2.55% | 
36 | COc1ccc(C2Nc3ccccc3C(=O)N2Cc2ccccn2)cc1COc1c(C)cccc1C (stereo not given) | -8.52% | 
37 | COc1ccc(C2Nc3ccccc3C(=O)N2Cc2ccccc2OC)cc1COc1c(C)cc(NC(C)=O)cc1C (stereo not given) | -7.63% | 
38 | COc1ccc(CN2C(=O)N(c3ccccc3)C(=O)C2c2ccccc2)cc1COc1ccc(NC(C)=O)cc1 (stereo not given) | 0.387% | 
39 | COc1ccc(C2Nc3ccccc3C(=O)N2Cc2cccnc2)cc1COc1c(C)cccc1C (stereo not given) |  | 36.6 µM (active)
40 | COc1ccc(CN(Cc2ccccc2)C(=O)CN2CCN(C)CC2)cc1COc1ccc(NC(C)=O)cc1 | 2.86% | 
